Source: PubChem BioAssay (National Center for Advancing Translational Sciences (NCATS))
This is a sample that favours compounds with a hit; in the whole collection about 1.1% have one here.
Menin-MLL FL inh = menin-MLL binding inhibition, fluorescein peptide; FP activity change, % at 61.4 µM; Fluorescence polarization, fluorescein-MLL peptide displacement from menin; AID 1766; 290,000 tested, under 10 active; active = well fitted curve in the direction sought with a large enough effect in the polarisation, not every such curve was filed as active; inconclusive = small, poorly fitted or top-dose-only effect, or effect the other way, or a change in a side signal; inactive = no such curve, though single readings can be large or run the other way; the % refers to the polarisation
Menin-MLL TR inh = inhibitors of human menin-MLL interaction, mutant MLL peptide; O00255; Menin + Texas Red MLL mutant peptide, fluorescence polarization; Potency, µM (doses to about 61.6 µM), usual class: inhibitors; actives 0.23% (n = 270,000); active = well fitted inhibition curve with a large enough effect in the polarisation, with a control signal flat, not every such curve was filed as active; inconclusive = small, poorly fitted or top-dose-only effect, or effect the other way, or a change in a side signal; inactive = no such curve, though single readings can be large or run the other way; the % refers to the polarisation
CXXC DNA block = inhibitors of human MLL CXXC domain-DNA interaction. actives 0.037% (n = 290,000). MLL-CXXC / FITC-HOXA9 DNA fluorescence polarization. Potency, µM (doses to about 115 µM), actives largely listed as inhibitors; active = well fitted inhibition curve with a large enough effect in the polarisation, with a control signal flat, not every such curve was filed as active; inconclusive = small, poorly fitted or top-dose-only effect, or effect the other way, or a change in a side signal; inactive = no such curve, though single readings can be large or run the other way; the % refers to the polarisation
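Fluorescence polarization: 7 uM MLL-CXXC (stock) preincubated 5 min with compounds, then 50 nM fluorescein-HOX-A9 DNA (stock) added; 30 min ambient. Buffer 50 mM Tris-HCl pH 7.5, 50 mM NaCl, 1 mM DTT, 0.05% BSA.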
KCNH2 WT inh = blocks the wildtype human KCNH2 potassium channel; Q12809; U2OS, BacMam KCNH2, thallium flux FluxOr; active compounds read low; activity change, % at 1.84 µM; actives 0.37% (n = 340,000);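 active = maximum activity change below -70%; inconclusive = maximum activity change between -70% and -50%; inactive = maximum activity change above -50%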
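U2OS cells transduced with wild-type KCNH2 virus are loaded with FluxOr dye for 45 min, and thallium flux is measured in kinetic reads before and after stimulation buffer. Rate constants are normalized to DMSO controls.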
KCNH2 3.1 block = KCNH2 3.1 (human) potassium channel inhibition; U2OS KCNH2 3.1, thallium flux FluxOr; active compounds read low; activity change, % (tested at about 1.8 µM); actives 0.95% (n = 340,000); AID 720553;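 active = maximum activity change below -70%; inconclusive = maximum activity change from -70% to -50%; inactive = maximum activity change above -50%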;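 note: thallium influx rate constant from kinetic fluorescence after stimulation buffer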
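Channel expression came from 3.1 mutant virus (1.77 x 10^8 /mL) applied to suspended U2OS cells for 4 h. Flux was tracked with FluxOr dye plus Red40 quencher, and kinetic rate constants normalized to controls.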
Hits are given with their value; . = inactive; ? = inconclusive; / = no result shown; [ ] = dose if it differs, or a comment.

SMILES	Menin-MLL FL inh	Menin-MLL TR inh	CXXC DNA block	KCNH2 WT inh	KCNH2 3.1 block
COc1ccc(Cn2nnnc2C(c2cccs2)N2CCN(c3ccc([N+](=O)[O-])cc3)CC2)cc1 (stereo not drawn)	.	.	.	?	-98.9
CCOC(=O)c1cnc(SCc2cccc3ccccc23)nc1N	.	.	.	.	-133.5
C[C@H](NC(c1cccc2nc(O)c(O)nc12)P(=O)(O)O)c1ccc(Br)cc1 (stereo partly drawn)	.	.	/	/	/
COc1cccc(CN2CCCC(C(=O)N3CCCCC3)C2)c1 (stereo not drawn)	.	.	?	.	.
CCN1/C(=C/c2cc[n+](CCCS(=O)(=O)[O-])c3ccccc23)Sc2ccccc21	?	?	?	.	.
COc1ccc(CCNCC(=O)Nc2ccc(C)c(Br)c2)cc1OC	.	.	.	.	-72
O=C(NCCCn1ccnc1)/C(=C/c1ccc(F)cc1)NC(=O)c1ccccc1	/	/	.	.	-116
COc1ccc(O[C@H]2C=C[C@@H](c3ccccc3)O[C@H]2CO/N=C\C[C@@H]2C=C[C@H](OC(C)=O)[C@H](COC(C)=O)O2)cc1	.[11.7 µM]	.[11.7 µM]	/	/	/
Nc1nonc1-n1nnc(C(=O)N/N=C/c2ccc(O)cc2)c1COc1ccc(F)cc1	.	/	.	.	.
CC1CCN(CCCCOc2ccc(Cl)cc2)CC1	.	.	.	.	-76
CC(=O)N1CCN(c2ccc(NCc3cccs3)cc2)CC1	.	28.2µM	.	.	.
Cc1ccc(NC(=O)C2COc3ccccc3O2)cc1 (stereo not drawn)	.	.	.	.	.
COc1ccc(S(=O)(=O)N(CC(=O)N/N=C/c2cccs2)c2cc(C)cc(C)c2)cc1OC	.	.	.	.	-95
CC1CCN(CCCCOc2ccc(C(C)(C)C)cc2)CC1	.	?	.	.	-75
CCN(C[C@H]1N[C@@](C)(C(=O)OC)[C@H]2C(=O)N(C)C(=O)[C@@H]12)C(=O)COc1ccccc1	/	/	/	-218	.
CCc1ccc2c(CN3CCN(Cc4ccccc4)CC3)cc(=O)oc2c1	.	.	.	-141.5	-119.8
CC(C)(C)c1ccc(OCCCCCCN2CCNCC2)cc1	/	/	/	.	.
O=C(O)[C@@H]1CSCN1	.	.	.	/	/
CCCN(c1ccc(OCC)cc1)c1ncnc2nc[nH]c12	.	.	.	.	-90.3
COC(=O)c1cc(S(=O)(=O)N(C)C2CCCCC2)cn1C	/	/	.	.	.
Clc1ccc2nnc(Cl)n2n1	.	.	.	-220	-183
CC(=Nc1ccccc1N)c1c(C)cc(=O)n(O)c1O	.	?	/	/	/
COc1ccc(N(CC(O)Cn2c3ccccc3c3ccccc32)S(=O)(=O)c2ccccc2)cc1 (stereo not drawn)	.	25.1µM	.	.	.
O=C1c2cccc3cc([N+](=O)[O-])cc(c23)C(=O)N1CCN1CCCC1	?	.	?	.	.
Cc1cc2nc3ccc(=[N+](C)C)cc-3sc2cc1N	.	/	?	.	-94
SMILES	Menin-MLL FL inh	Menin-MLL TR inh	CXXC DNA block	KCNH2 WT inh	KCNH2 3.1 block
CCCCn1c(SCC(=O)c2c(N)n(C3CC3)c(=O)[nH]c2=O)nc2cc(S(N)(=O)=O)ccc21	/	/	/	.	.
N/C(=N\c1nc2c(c(=O)[nH]1)CCC2)Nc1cccc2ccccc12	.	.	.	.	-78
COc1ccc(/C=C2\SC(N3CCCCC3)=NC2=O)cc1	?	?	.	.	.
COc1ccc(S(=O)(=O)N2CCN(C)CC2)cc1Br	.	.	.	.	.
Cc1ccc(SC[C@H](Cc2ccccc2)N2CC[C@@H](C)CCC2=O)cc1	.	.	.	.	-126
Cc1ccc(-n2cc(CN3CCC(O)(c4ccccn4)CC3)c(-c3ccc(F)cc3)n2)cc1	.	.	.	?	-73
CCN1CCCC1CNc1ncnc2c1[nH]c1ccc(Cl)cc12 (stereo not drawn)	.	.	.	-112	-110
CSc1ccccc1NC(=O)CN(C)CC(=O)Nc1cc(C)ccc1C	.	.	.	.	-76
CCc1noc(C)c1C(=O)N1CCN(S(=O)(=O)c2c(C)c(C)cc(C)c2C)CC1	/	/	/	.	.
CCOC(=O)N1CCN(C2CCCN(C(=O)c3cccc(Cl)c3)C2)CC1 (stereo not drawn)	/	/	.	.	/
